Records with an inconclusive call do not appear. Where a call stands in place of a potency, no number is given. Active and inactive are the calls of the source. Calls come from the whole dose curve; as a rule, active = well fitted inhibition curve with a large enough effect; inconclusive = small, poorly fitted or top-dose-only effect; inactive = no such curve, though single readings can be large or run the other way.
target: N-terminal Xaa-Pro-Lys N-methyltransferase 1 (Homo sapiens) (UniProt Q9BV86); assay: qHTS Assay for Inhibitors of N-terminal methyltransferase 1 (NTMT1): MTaseGlo Confirmatory Screen, Round 2; settings: NTMT1 enzyme, MTase-Glo SAH luminescence; series mostly up to 57.4 µM
Text: Assay Submitter (PI): Rong Huang Ph.D, Purdue University, West Lafayette, IN 47907
The N-terminal methytransferase 1 is the first methyltransferase that methylates protein alpha-N-amines and plays an important role in regulating cell mitosis, chromatin interactions and DNA repair. It is observed to be over-expressed in various cancer patient tissues like malignant melanoma and colorectal cancer tissues. Knockdown of NTMT1 in cancer cells causes cell mitotic defects and enhances sensitivity to DNA damaging chemotherapeutics. […] These critical cellular processes in which NTMT1 is implicated, coupled with emerging links to cellular dysfunction, strengthen the inference that NTMT1 is a compelling novel anticancer target. Progress have been made in understanding the molecular properties of NTMT1 and the biological consequences of protein alpha-N-terminal methylation, but there are no specific small molecule probes available for NTMT1 to fully characterize its MTase activity. To address this unmet need, a panel of assay is created and established to enable quantitative high-throughput screening (qHTS) for novel, potent, and selective small molecule NTMT1 inhibitors. Two orthogonal qHTS that use different reagents (ThioGlo vs. MTaseGlo) are developed for primary robotic screening against the NCATS chemical library of more than 400,000 small molecules. Identified inhibitors are reacquired, validated, and further characterized.
MTaseGlo Assay is a luminescence screen that measure the activity of methyltransferases based on the reaction product S-adenosyl homocysteine (SAH). The substrate SAM is converted to SAH upon enzyme activation. MTase-Glo reagent and detection solution convert SAH to ATP and measure the light from the luciferase reaction.
Early Translation Branch (ETB)
National Center for Advancing Translational Sciences (NCATS)
National Institute of Health (NIH)
NTMT1 enzyme, substrate SPKRIA, control peptide RCC1-6 is provided by the Huang laboratory.
In brief, 3 µL of enzyme mixture (final concentrations of 125 nM and 100 µM for NTMT1 and SAM, respectively) into all wells of a 1,536-well solid-bottom white plate (Greiner Bio One, Monroe, NC). 23 nL of DMSO or Ac-RCC1-10 (final concentration range 234 nM to 143 microM) was transferred via Wako Pin-tool (Wako Automation, Richmond, VA) and incubated (RT) for ~15 minutes. Next, 1 µL of substrate (final concentration 1 µM) or buffer was dispensed, and the reaction proceeded for 30 minutes (RT, protected from light) followed by a 1 microL addition of [5X] MTase-Glo Reagent(R). Samples were incubated (RT, protected from light) for 30 minutes to allow for SAH to be converted to ADP, followed by a 5 microL addition of [1X] MTase-Glo Detection Solution(R) to allow for ADP to be converted to ATP, which was then detected with a luciferase reaction. Samples were centrifuged for 15 seconds at 1,000 RPM's, followed by a RT incubation for 30 minutes. Plates were then read using Luminescence optics on a ViewLux detector. Data were normalized to no-enzyme (0% activity) and no-inhibitor (DMSO; 100%) controls, and the resulting percent inhibition data were fitted to a 4-parameter Hill equation using Graphpad Prism.
Potency is the fitted concentration of half-maximal effect.

Chain of N-terminal Xaa-Pro-Lys N-methyltransferase 1 (Homo sapiens) (Q9BV86 whole entry, looked up): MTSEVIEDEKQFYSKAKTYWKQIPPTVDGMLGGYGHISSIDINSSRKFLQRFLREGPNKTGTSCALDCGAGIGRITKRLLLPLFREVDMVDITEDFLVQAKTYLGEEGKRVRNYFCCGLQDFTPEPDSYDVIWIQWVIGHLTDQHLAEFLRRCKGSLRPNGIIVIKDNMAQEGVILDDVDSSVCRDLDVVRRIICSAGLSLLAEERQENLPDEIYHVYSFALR

Row | SMILES | Potency
1 | COc1ccc2c(c[n+](C)c3c4cc5c(cc4ccc23)OCO5)c1OC | inactive
2 | COC[C@H]1OC(=O)c2coc3c2[C@@]1(C)C1=C(C3=O)C2CCC(=O)[C@@]2(C)C[C@H]1OC(C)=O (stereo partly drawn) | inactive
3 | CN(N=O)c1cc(O)ccc1O | inactive
4 | CCCN(CCC)[C@H]1CCc2c(F)ccc(O)c2C1 | inactive
5 | CCn1cnc2c(Nc3cccc(Cl)c3)nc(N[C@@H]3CCCC[C@@H]3N)nc21 | 11.2 µM (active)
6 | NC(Cc1cc(O)c(O)cc1O)C(=O)O (stereo not drawn) | 15.8 µM (active)
7 | CC(=O)c1c(O)c(C)c(O)c(Cc2c(O)c3c(c(C(=O)/C=C/c4ccccc4)c2O)OC(C)(C)C=C3)c1O | inactive
8 | O=C1CC[C@@]2(O)C3Cc4ccc(O)c5c4C2(CCN3CC2CC2)[C@H]1O5 (stereo partly drawn) | inactive
9 | NCC(O)c1cc(O)c(O)cc1F (stereo not drawn) | inactive
10 | NC(N)=Nc1ccc2[nH]c3c(c2c1)C[C@@]1(O)[C@H]2Cc4ccc(O)c5c4[C@@]1(CCN2CC1CC1)[C@H]3O5 | 25.1 µM (active)
11 | CC(C)=CCOc1c2occc2cc2ccc(=O)oc12 | inactive
12 | c1ccc(CCCN2CCN(CCOC(c3ccccc3)c3ccccc3)CC2)cc1 | inactive
13 | O=[N+]([O-])/C=C/c1ccc2c(c1)OCO2 | inactive
14 | N#C/C(=C/c1ccc(O)c(O)c1)C(N)=S | inactive
15 | O=[N+]([O-])c1cc(O)c(O)c([N+](=O)[O-])c1 | inactive
16 | O=[N+]([O-])c1ccc2nc(N3CCNCC3)ccc2c1 | inactive
17 | Clc1ccc(N2CC3CCC(C2)N3)nn1 | inactive
18 | NC(=O)CI | 8.91 µM (active)
19 | CC(N)[C@H](O)c1ccc(O)c(O)c1 (stereo partly drawn) | inactive
20 | CC(N)Cc1c[nH]c2ccc(O)cc12 (stereo not drawn) | inactive
21 | CNCCc1c[nH]c2ccc(O)cc12 | inactive
22 | O=S1(=O)N(CCN2CC=C(c3c[nH]c4cc(F)ccc34)CC2)c2cccc3c2N1CCC3 | inactive
23 | N#CC(C#N)=Cc1ccc(O)c(O)c1 | inactive
